# Results: the supplement of paper PMC10849652
# The full data set covers some 7,900 targets. This sample favours those with a hit. About 0.6% of all pairs of compound and target were hits. Values without a mark were called inactive.
# Compound: CC1=C(C=C(C=C1)NC(=O)C2=CC(=CC=C2)C(C)(C)C#N)NC3=CC4=C(C=C3)N=CN(C4=O)C
# Assay: log2 fold change, soluble protein after heating vs DMSO (PISA); higher = thermal stabilisation; K562 cells, 10 uM, 30 min; active = over 0.2 and 3.5 SD of the protein, either way, in both replicates (recomputed)
# Method in brief: (§1)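 K562 cells at 2×10^6 cells/mL were treated with 10 μM compound for 30 min. Aliquots were heated for 3 min across 48°C-58°C, pooled, and extracted in PBS with 0.5% NP-40 at 4°C; soluble protein was the supernatant after 21,000xg for 90 min. Soluble protein was quantified by TMTpro 16plex LC-MS/MS with channel sums equalised, and reported as log2 fold change in thermal stability against DMSO controls, with values from duplicates.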
# Sequence of UniProt Q13137 (Q13137 whole entry, looked up): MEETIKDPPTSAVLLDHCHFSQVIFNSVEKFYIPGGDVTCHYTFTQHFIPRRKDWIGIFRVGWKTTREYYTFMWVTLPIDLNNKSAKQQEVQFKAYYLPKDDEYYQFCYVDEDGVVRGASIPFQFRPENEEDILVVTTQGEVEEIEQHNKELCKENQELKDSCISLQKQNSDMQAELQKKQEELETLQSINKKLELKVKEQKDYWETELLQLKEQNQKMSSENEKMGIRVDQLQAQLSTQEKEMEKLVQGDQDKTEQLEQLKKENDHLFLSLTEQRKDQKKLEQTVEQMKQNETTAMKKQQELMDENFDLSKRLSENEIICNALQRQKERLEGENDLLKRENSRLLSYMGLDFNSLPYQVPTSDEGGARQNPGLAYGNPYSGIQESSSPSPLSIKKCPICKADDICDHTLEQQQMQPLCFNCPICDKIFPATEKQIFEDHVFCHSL
# Sequence of UniProt Q99653 (Q99653 whole entry, looked up): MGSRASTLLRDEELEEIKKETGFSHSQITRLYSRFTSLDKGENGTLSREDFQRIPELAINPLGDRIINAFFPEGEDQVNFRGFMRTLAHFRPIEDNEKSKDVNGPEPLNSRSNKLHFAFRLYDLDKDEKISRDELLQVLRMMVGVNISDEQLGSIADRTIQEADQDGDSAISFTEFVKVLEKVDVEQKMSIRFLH
# Sequence of UniProt P83916 (P83916 whole entry, looked up): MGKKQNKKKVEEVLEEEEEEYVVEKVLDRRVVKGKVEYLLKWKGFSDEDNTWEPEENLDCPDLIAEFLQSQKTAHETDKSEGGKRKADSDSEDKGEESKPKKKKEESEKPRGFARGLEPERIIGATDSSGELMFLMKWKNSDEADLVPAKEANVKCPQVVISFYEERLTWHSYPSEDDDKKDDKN
# Sequence of UniProt Q2TAC2 (Q2TAC2 whole entry, looked up): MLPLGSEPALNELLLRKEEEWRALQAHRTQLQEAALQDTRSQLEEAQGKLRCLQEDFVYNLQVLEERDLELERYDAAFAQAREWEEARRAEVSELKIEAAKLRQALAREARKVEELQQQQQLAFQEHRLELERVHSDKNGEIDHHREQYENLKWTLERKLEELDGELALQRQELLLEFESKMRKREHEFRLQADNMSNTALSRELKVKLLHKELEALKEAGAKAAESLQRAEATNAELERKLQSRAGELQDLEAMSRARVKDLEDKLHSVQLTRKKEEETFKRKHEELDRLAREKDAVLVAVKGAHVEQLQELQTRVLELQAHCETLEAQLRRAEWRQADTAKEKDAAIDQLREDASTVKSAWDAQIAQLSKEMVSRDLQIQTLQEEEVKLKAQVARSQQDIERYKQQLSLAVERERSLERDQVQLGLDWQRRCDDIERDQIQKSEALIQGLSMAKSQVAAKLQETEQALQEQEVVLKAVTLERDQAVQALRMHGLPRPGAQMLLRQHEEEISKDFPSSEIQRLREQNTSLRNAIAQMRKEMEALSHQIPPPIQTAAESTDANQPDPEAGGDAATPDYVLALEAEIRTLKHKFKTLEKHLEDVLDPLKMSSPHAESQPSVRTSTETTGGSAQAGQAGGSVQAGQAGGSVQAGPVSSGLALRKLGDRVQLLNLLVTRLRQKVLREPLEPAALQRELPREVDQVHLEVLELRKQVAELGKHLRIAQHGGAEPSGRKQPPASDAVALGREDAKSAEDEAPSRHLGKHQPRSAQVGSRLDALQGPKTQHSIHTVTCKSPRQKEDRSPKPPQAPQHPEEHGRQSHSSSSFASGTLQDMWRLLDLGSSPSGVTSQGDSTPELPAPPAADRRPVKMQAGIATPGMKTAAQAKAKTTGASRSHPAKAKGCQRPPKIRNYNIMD
# Sequence of UniProt Q8WUX2 (Q8WUX2 whole entry, looked up): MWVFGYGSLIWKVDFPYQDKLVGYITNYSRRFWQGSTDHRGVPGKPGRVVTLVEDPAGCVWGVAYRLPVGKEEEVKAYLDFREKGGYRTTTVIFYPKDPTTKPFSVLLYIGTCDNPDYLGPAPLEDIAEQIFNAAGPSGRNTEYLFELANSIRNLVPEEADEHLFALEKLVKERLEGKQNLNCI
# Sequence of UniProt P27708 (P27708 whole entry, looked up): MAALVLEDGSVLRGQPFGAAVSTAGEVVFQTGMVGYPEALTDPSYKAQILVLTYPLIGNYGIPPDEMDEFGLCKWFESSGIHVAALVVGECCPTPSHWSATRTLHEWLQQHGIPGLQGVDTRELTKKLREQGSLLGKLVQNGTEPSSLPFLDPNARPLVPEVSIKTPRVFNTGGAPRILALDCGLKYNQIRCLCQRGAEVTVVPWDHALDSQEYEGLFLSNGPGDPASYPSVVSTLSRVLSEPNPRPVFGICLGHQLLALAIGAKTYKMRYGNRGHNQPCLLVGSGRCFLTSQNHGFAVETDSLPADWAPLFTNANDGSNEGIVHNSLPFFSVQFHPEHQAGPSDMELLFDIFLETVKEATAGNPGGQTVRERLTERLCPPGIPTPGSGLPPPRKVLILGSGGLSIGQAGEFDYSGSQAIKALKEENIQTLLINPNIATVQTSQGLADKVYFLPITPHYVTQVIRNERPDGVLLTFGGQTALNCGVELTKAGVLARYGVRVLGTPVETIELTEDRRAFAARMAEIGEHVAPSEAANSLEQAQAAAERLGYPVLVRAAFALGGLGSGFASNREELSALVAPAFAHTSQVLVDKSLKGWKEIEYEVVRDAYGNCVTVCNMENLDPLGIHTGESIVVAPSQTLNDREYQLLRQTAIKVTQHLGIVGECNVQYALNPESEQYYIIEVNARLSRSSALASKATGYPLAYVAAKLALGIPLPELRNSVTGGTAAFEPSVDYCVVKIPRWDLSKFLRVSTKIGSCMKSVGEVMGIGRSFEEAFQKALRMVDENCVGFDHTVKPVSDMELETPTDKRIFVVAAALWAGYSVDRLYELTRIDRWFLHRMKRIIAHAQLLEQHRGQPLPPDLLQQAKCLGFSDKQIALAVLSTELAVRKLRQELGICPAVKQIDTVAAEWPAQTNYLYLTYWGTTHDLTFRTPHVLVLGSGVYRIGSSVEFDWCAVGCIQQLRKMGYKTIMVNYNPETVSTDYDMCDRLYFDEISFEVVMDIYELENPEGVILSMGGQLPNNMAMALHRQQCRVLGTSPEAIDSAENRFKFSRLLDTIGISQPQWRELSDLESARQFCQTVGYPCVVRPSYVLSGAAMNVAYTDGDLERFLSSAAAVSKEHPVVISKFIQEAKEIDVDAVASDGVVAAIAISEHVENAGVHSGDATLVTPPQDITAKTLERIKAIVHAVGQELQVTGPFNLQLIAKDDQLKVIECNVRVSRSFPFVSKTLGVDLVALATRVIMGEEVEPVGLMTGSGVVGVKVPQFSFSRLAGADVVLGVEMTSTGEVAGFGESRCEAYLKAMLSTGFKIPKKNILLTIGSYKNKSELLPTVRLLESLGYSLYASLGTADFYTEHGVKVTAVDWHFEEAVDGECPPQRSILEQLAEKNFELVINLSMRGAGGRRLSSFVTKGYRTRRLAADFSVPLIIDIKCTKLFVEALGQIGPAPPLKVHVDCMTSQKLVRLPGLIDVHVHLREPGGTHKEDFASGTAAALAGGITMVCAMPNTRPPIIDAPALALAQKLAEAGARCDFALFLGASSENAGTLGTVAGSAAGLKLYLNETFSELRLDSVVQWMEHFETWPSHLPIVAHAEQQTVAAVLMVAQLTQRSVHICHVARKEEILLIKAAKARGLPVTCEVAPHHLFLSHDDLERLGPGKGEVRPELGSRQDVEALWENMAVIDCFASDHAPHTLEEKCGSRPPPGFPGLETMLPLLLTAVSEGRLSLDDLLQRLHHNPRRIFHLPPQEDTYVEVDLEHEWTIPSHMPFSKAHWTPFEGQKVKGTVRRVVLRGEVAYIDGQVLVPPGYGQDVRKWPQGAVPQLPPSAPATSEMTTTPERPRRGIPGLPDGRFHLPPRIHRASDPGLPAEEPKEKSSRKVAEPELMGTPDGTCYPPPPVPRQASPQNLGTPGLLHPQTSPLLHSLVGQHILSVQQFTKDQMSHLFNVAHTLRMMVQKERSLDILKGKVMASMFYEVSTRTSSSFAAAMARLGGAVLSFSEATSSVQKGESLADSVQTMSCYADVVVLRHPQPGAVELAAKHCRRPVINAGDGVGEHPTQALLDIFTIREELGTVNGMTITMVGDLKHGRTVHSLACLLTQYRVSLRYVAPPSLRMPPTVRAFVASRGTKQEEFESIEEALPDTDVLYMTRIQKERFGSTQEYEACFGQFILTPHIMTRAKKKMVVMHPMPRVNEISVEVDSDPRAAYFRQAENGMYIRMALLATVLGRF
# Sequence of UniProt Q96G23 (Q96G23 whole entry, looked up): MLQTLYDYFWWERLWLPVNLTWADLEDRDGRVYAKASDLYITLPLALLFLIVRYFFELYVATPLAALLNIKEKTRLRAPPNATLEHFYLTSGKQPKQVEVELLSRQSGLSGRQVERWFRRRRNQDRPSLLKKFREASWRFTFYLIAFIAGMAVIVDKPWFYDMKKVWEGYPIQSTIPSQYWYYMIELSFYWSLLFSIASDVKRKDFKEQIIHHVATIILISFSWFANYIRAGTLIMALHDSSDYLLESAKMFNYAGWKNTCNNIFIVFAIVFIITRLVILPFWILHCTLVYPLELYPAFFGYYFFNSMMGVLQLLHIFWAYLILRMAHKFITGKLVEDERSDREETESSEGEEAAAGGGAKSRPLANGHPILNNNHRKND
# Sequence of UniProt P86791 (P86791 whole entry, looked up): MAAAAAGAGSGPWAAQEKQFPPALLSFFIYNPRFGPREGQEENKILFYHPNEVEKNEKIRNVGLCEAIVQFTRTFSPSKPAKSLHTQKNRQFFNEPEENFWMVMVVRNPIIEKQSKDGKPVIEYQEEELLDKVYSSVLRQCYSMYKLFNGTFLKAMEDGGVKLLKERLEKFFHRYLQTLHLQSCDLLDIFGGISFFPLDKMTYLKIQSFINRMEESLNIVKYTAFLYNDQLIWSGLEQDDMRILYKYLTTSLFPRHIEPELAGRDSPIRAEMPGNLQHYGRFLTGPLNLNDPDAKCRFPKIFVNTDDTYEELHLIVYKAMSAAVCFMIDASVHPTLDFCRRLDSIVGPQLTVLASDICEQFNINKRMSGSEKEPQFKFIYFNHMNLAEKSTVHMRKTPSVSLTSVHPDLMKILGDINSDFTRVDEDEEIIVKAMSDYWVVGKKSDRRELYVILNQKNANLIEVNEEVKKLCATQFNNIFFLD
row,Target,log2 fold change
1,CERT isoform 3 (UniProt Q9Y5P4),0.154
2,CCDC57 (UniProt Q2TAC2),0.004
3,CRKL (UniProt P46109),-1.25 (active)
4,CBX1 (UniProt P83916),0.049
5,CBX5 (UniProt P45973),0.051
6,CRLF3 (UniProt Q8IUI8),0.05
7,CASC3 (UniProt O15234),0.043
8,CD55 isoform 7 (UniProt P08174),0.037
9,CALCOCO2 isoform 4 (UniProt Q13137),-0.005
10,CETN3 (UniProt O15182),0.001
11,CHAC2 (UniProt Q8WUX2),-0.001
12,CPSF7 isoform 3 (UniProt Q8N684),0.015
13,CNTN4 (UniProt Q8IWV2),-0.053
14,CD63 (UniProt P08962),-0.007
15,CCDC59 (UniProt Q9P031),-0.067
16,CBR1 (UniProt P16152),0.006
17,CHP1 (UniProt Q99653),-0.048
18,CLINT1 isoform 3 (UniProt Q14677),-0.082

row,Target,log2 fold change
1,COMMD2 (UniProt Q86X83),-0.014
2,C9orf72 (UniProt Q96LT7),0.108
3,CLUH (UniProt O75153),-0.017
4,CERS2 (UniProt Q96G23),-0.02
5,CKB (UniProt P12277),0.016
6,CHCHD1 (UniProt Q96BP2),-0.02
7,CDK5RAP3 isoform 4 (UniProt Q96JB5),0.018
8,CAD (UniProt P27708),-0.047
9,CSTF3 (UniProt Q12996),-0.038
10,CSNK2B (UniProt P67870),-0.019
11,CCZ1 (UniProt P86791),-0.005
12,CDC42SE1 (UniProt Q9NRR8),0.132
13,COPS3 (UniProt Q9UNS2),-0.008
14,C4orf33 (UniProt Q8N1A6),-0.101
15,CTBS (UniProt Q01459),0.206
16,CALB1 (UniProt P05937),-0.004
17,CAMKK2 (UniProt Q96RR4),0.022
18,CAMSAP1 isoform 3 (UniProt Q5T5Y3),0.03

# Compound: CC1=C(C=C(C=C1)NC(=O)C2=CC(=CC=C2)N(C)C)NC(=O)C3=CC=C(C=C3)O
# Assay: as above
# Method in brief: as §1
row,Target,log2 fold change
1,CERT isoform 3 (UniProt Q9Y5P4),-0.103
2,CCDC57 (UniProt Q2TAC2),0.02
3,CRKL (UniProt P46109),-0.029
4,CBX1 (UniProt P83916),-0.005
5,CBX5 (UniProt P45973),0.029
6,CRLF3 (UniProt Q8IUI8),-0.015
7,CASC3 (UniProt O15234),-0.003
8,CD55 isoform 7 (UniProt P08174),-0.006
9,CALCOCO2 isoform 4 (UniProt Q13137),-0.008
10,CETN3 (UniProt O15182),0.012
11,CHAC2 (UniProt Q8WUX2),0.025
12,CPSF7 isoform 3 (UniProt Q8N684),0.001
13,CNTN4 (UniProt Q8IWV2),0
14,CD63 (UniProt P08962),0.056
15,CCDC59 (UniProt Q9P031),-0.017
16,CBR1 (UniProt P16152),-0.023
17,CHP1 (UniProt Q99653),-0.016
18,CLINT1 isoform 3 (UniProt Q14677),-0.001

row,Target,log2 fold change
1,COMMD2 (UniProt Q86X83),-0.051
2,C9orf72 (UniProt Q96LT7),-0.009
3,CLUH (UniProt O75153),-0.08
4,CERS2 (UniProt Q96G23),0.015
5,CKB (UniProt P12277),-0.006
6,CHCHD1 (UniProt Q96BP2),-0.119
7,CDK5RAP3 isoform 4 (UniProt Q96JB5),-0.035
8,CAD (UniProt P27708),-0.009
9,CSTF3 (UniProt Q12996),0.014
10,CSNK2B (UniProt P67870),0.021
11,CCZ1 (UniProt P86791),-0.029
12,CDC42SE1 (UniProt Q9NRR8),0.059
13,COPS3 (UniProt Q9UNS2),-0.013
14,C4orf33 (UniProt Q8N1A6),0.04
15,CTBS (UniProt Q01459),0.014
16,CALB1 (UniProt P05937),0.032
17,CAMKK2 (UniProt Q96RR4),0.024
18,CAMSAP1 isoform 3 (UniProt Q5T5Y3),-0.009
